Compounds with a hit are over-represented: about 9.9% of the library has one in this group of screens.
ALDH1A1 block: qHTS Assay for Inhibitors of Aldehyde Dehydrogenase 1 (ALDH1A1); Aldehyde dehydrogenase 1A1 (Homo sapiens), P00352; Potency, µM (highest dose often 75.3 µM), most hits filed as inhibitors; Purified ALDH1A1, NADH fluorescence, propionaldehyde substrate; actives 7.3% (n = 220,000)
Target sequence (P00352 whole entry, looked up): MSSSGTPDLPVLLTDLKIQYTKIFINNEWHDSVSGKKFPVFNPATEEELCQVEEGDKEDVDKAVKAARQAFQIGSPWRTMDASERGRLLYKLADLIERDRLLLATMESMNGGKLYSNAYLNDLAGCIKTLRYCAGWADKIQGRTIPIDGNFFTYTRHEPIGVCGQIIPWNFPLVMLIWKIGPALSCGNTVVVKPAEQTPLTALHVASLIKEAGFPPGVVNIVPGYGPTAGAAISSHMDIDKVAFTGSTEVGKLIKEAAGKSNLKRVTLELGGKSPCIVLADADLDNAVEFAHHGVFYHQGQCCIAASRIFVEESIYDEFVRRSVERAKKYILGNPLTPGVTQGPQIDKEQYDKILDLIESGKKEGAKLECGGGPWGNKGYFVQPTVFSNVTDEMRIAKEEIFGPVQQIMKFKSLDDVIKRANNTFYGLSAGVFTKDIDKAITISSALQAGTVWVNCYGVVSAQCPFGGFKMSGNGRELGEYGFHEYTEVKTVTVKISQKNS
Tau ThT inhib: qHTS for Inhibitors of Tau Fibril Formation, Thioflavin T Binding; recombinant tau K18 P301L, heparin-induced fibrillization, ThT fluorescence; actives 2.1% (n = 270,000); Potency, µM (doses to about 57.4 µM), most hits filed as inhibitors; Microtubule-associated protein tau (Homo sapiens), P10636; active means well fitted curve in the direction sought with a large enough effect; inconclusive means small, poorly fitted or top-dose-only effect, or another doubt; inactive means no such curve, though single readings can be large; an effect the other way counts as inactive or inconclusive; further: nearly all actives have a fitted effect of over 55% in size
Target sequence (P10636 561-689 P618L limits assumed): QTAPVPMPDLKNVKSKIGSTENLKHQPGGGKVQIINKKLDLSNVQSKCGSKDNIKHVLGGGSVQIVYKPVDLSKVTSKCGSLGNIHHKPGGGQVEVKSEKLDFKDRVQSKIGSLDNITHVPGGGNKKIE
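ThT emission at 510 nm, taken 1 hr after adding 30 uM dye, quantifies aggregates formed when 20 uM heparin acts on human tau K18 P301L for 6 hr at 37 C.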
Tau fluor cs: Counterscreen qHTS for Inhibitors of Tau Fibril Formation, Fluorescence Polarization; actives 0.93% (n = 280,000); Potency, µM (doses to about 57.7 µM); AID 1463, 2008; tau K18 P301L Alexa594 fluorescence, heparin fibrillization; active means well fitted curve in the direction sought with a large enough effect; inconclusive means small, poorly fitted or top-dose-only effect, or another doubt; inactive means no such curve, though single readings can be large; an effect the other way counts as inactive or inconclusive; further: nearly all actives have a fitted effect of over 55% in size
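Human tau K18 P301L (15 uM unlabeled, 0.24 uM Alexa 594-labeled) in 100 mM sodium acetate pH 7 with 20 uM heparin, 6 hr at 37 C. ThT 30 uM added, 1 hr ambient; Alexa 594 FP and total fluorescence read at 555/632 nm.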
KDM4E inh: qHTS Assay for Inhibitors of Human Jumonji Domain Containing 2E (JMJD2E); Lysine-specific demethylase 4E (Homo sapiens), B2RXH2; JMJD2E catalytic domain, FDH-coupled NADH fluorescence (FDH is formaldehyde dehydrogenase); Potency, µM (titrated, usually from 57.1 µM), usual class: inhibitors; actives 1.6% (n = 230,000); AID 2147, 2009; further: nearly all actives have a fitted effect of over 50% in size
Tau FP inhib: qHTS for Inhibitors of Tau Fibril Formation, Fluorescence Polarization; AID 1468, 2008; Potency, µM (series often up to 57.7 µM), actives largely listed as inhibitors; Microtubule-associated protein tau (Homo sapiens), P10636; K18 P301L tau heparin fibrillization, Alexa594 FP, 6 h; actives 0.39% (n = 280,000); active means well fitted curve in the direction sought with a large enough effect; inconclusive means small, poorly fitted or top-dose-only effect, or another doubt; inactive means no such curve, though single readings can be large; an effect the other way counts as inactive or inconclusive; further: nearly all actives have a fitted effect of over 55% in size
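Heparin (20 uM) drove fibril formation of recombinant tau K18 P301L, 15 uM unlabeled with 0.24 uM Alexa 594 label, for 6 hr at 37 C in 100 mM sodium acetate pH 7. Fluorescence polarization (555/632 nm) read 1 hr after 30 uM ThT.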
HPGD inh: qHTS Assay for Inhibitors of HPGD (15-Hydroxyprostaglandin Dehydrogenase) | 15-hydroxyprostaglandin dehydrogenase [NAD(+)] (Homo sapiens), P15428 | purified HPGD, NADH fluorescence kinetic, PGE2 substrate | Potency, µM, hits mostly inhibitors | actives 4.3% (n = 150,000)
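NADH formation kinetics: reaction with 30 uM PGE2 and 1 mM NAD+ (final), 20 nM enzyme, Tris-HCl pH 8 with Tween 20, after 15 min compound preincubation at room temperature. Fluorescence change, last versus first of five reads.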
Hits are given with their value; - = inactive; ? = inconclusive; . = not tested or not shown; ! = a repeat was not active; [ ] = dose if it differs, or a comment. Unless noted, the call rests on the fitted dose curve; in most records, active means well fitted inhibition curve with a large enough effect (not every such curve was filed as active); inconclusive means small, poorly fitted or top-dose-only effect, or another doubt; inactive means no such curve, though single readings can be large or run the other way.

SMILES	ALDH1A1 block	Tau ThT inhib	Tau fluor cs	KDM4E inh	Tau FP inhib	HPGD inh
CCOC(=O)/C(C#N)=C1\SS/C(=C(/C#N)C(=O)OCC)S1	.	2.82µM	-	?	6.31µM	.
COc1ccc(OC)c(CNC(=O)c2cnc3c(C)cccn3c2=O)c1	.	-	-	.	-	.
Cc1ccc(-n2c(=O)c3c(cnn3C)n(CC(=O)Nc3c(C)cccc3C)c2=O)cc1	.	-	-	.	?	.
CCOC(=O)c1sc(N)c(C(=O)Nc2ccccc2)c1C	11.2µM	-	-	-	-	.
COc1ncc2nc(C)c(=O)n(C)c2n1	-	.	.	.	.	-
CCOC(=O)c1sc(NC(=O)C(C)Sc2nnc(N)s2)nc1C (stereo unspecified)	-	-	-	-	-	.
CCOC(=O)C1=C(c2ccccc2)N=c2s/c(=C\c3ccco3)c(=O)n2C1c1cccs1 (stereo unspecified)	?	?	?	12.6µM	?	-
Cc1ccc2ncc(C(=O)Nc3cccc(C(F)(F)F)c3)c(=O)n2c1	.	-	-	.	-	.
O=c1c(-c2cc(-c3ccccc3)nc3c2COc2ccc(Cl)cc2-3)coc2ccc(F)cc12	.	-	-	.	-	.
COc1ccc(C(=O)Nc2ccc(S(=O)(=O)N3CCCCC3C)cc2)c(OC)c1OC (stereo unspecified)	18µM	-	-	?	-	?
Cc1cnc(NC(=O)Cc2c[nH]c3ccccc23)s1	25µM	-	-	-	?	.
O=C(O)c1cc(C(=O)O)nc(C(=O)O)c1	-[13.5 µM]	.	.	.	.	-
CCN(CC)S(=O)(=O)c1ccc(NC(=O)NCc2noc3ccc(C)cc23)cc1	.	-	13µM[quencher]	.	14µM	.
Cc1cc(NC(=O)CN2C(=O)CC(c3ccco3)Sc3ccccc32)no1 (stereo unspecified)	14.1µM	-	-	-	-	-
O=c1nc(NCc2ccco2)sc2ncccc12	-	-	-	-	-	?
O=C(/C=C/c1cn(CC(O)CN2CCCCCC2)c2ccccc12)c1ccccc1 (stereo unspecified)	.	?	?	.	-	.
Cc1nc2ncnn2c(C)c1Cc1ccc(Cl)cc1F	-	-	-	-	-	-
Cc1ccc(C)c(/C(O)=C2\C(=O)C(=O)N(CCCN3CCOCC3)C2c2cccnc2)c1 (stereo unspecified)	?	-	-	-	-	-
CC(C)CCn1c(=O)c2sccc2n2c(CCCC(=O)Nc3ccc(C(C)C)cc3)nnc12	.	-	-	.	-	.
COc1ccc(Cl)cc1NC(=O)c1ncn(-c2ccccc2)n1	.	-	-	.	?	.
CC1(C)C(c2ccccc2)=[N+]([O-])CN1O	7.9µM	-	-	-	-	-
Cc1cc(C)c(Cn2c3ccccc3c3cnn(CC(=O)N4CCCCCC4)c(=O)c32)c(C)c1	.	?	-	.	-	.
Cc1cc(O)ccc1Nc1nc2ccccc2nc1Nc1ccc(O)cc1C	22µM	14µM	13µM[quencher]	25µM	?	-
O=C(O)c1ccccc1NC(=S)NC(=O)c1cccc2ccccc12	?	-	-	?	-	.
COc1cccc(CSc2nc3ccncc3[nH]2)c1	.	-	-	-	-	.
SMILES	ALDH1A1 block	Tau ThT inhib	Tau fluor cs	KDM4E inh	Tau FP inhib	HPGD inh
O=C(O)c1ccc(-n2ncc3c2/C(=C/c2cccc([N+](=O)[O-])c2)CC3)cc1	.	?	-	-	-	.
COc1ccc(S(=O)(=O)c2c(Nc3cccc(C)c3C)sc(C(=O)c3ccccc3)c2N)cc1	.	-	-	.	-	.
COc1ccc(O)c(C(=O)c2cnc3c(c2)CN(C)C(=O)N3)c1	?	?	-	?	-	.
CCOc1ccc(NC(=O)CCS(=O)(=O)c2ccc3c(c2)CCCN3C(C)=O)cc1	19µM	-	-	-	-	-
O=c1cc(-c2ccc(O)c(O)c2)oc2cc(O)c(C3OC(CO)C(O)C(O)C3O)c(O)c12 (stereo unspecified)	-	?	-	14.1µM	-	.
O=C(CSc1nc2ccccc2[nH]1)N1CCN(c2ccc(F)cc2)CC1	25µM	-	-	-	-	-
O=C(Cn1c(-c2cccs2)cc2ccccc21)NCCCN1CCN(c2ccccc2F)CC1	.	?	?	.	-	.
O=C(Cc1nnc(NC(=O)Nc2ccccc2)s1)Nc1ccccc1	.	.	-	-	-	.
O=C(c1csnn1)N1CCC[C@@]2(CCN(c3ccccn3)C2)C1	-	.	.	.	.	-
COc1cc(OC)c(C(=O)OCC(=O)NCCc2ccccc2)cc1OC	-	-	-	-	-	.
CCOC(=O)c1c(C)n(C)c2cc([N+](=O)[O-])c(O)c([N+](=O)[O-])c12	-	8.9µM	-	-	-	.
CC1=CC(C)(C)Nc2ccc(OC(=O)CN3C(=O)c4ccccc4C3=O)cc21	?	?	15.8µM[quencher]	-	-	?
O=c1c(-c2ccco2)[n+]([O-])c2ccccc2n1OCc1ccccc1F	?	-	-	-	-	-
O=C1NCCCC1C(=O)N/N=C/c1cccc(Cl)c1 (stereo unspecified)	-	-	-	-	-	.
O=C1CCC(=O)N1OCCCOc1ccc(Br)cc1Cl	-	-	-	-	-	18µM
CC(C)c1ccc(NC(=O)c2csnn2)cc1	17.8µM	-	-	-	-	?
COc1ncc2nc(C)c(=O)n(Cc3cccs3)c2n1	-	.	.	.	.	-
Cc1ccc(C(C2=C(O)CC(C)(C)CC2=O)C2C(=O)CC(C)(C)CC2=O)s1 (stereo unspecified)	8.91µM	-	-	-	-	3.16µM
COC(=O)C1C2CC3c4[nH]c5cc(OC)ccc5c4CCN3CC2CC(OC(=O)c2cc(OC)c(OC)c(OC)c2)C1OC (stereo unspecified)	-	?	?	20µM	-	-
CCOC(OCC)P(=O)(O)CCCNCc1ccc(Cl)c(Cl)c1	-	-	-	-	-	-
Cn1c(=S)ccc2ccccc21	25µM	?	-	-	-	.

High-throughput results from PubChem BioAssay.
